Measured values: PubChem BioAssay (NCATS)
Results filed as inconclusive are left out. Calls of active or inactive are those of the source. Unless noted, the call rests on the fitted dose curve; in most records, active means well fitted curve in the direction sought with a large enough effect; inconclusive means small, poorly fitted or top-dose-only effect, or another doubt; inactive means no such curve, though single readings can be large; an effect the other way counts as inactive or inconclusive.

Assays:
[1] = Cell Viability - Hek293 (AID 427;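 active means compounds whose dose-response curve shows a full or clear partial loss of cell viability, called from curve shape rather than a numeric limit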;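 further: potency means the concentration at half of the fitted maximal effect; cells exposed to compound for 40 hours at 37 °C before reading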); conditions: qHTS
Procedure, shortened: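 Luminescent ATP read-out (CellTiter-Glo, 20 min RT) after 40 hr compound exposure at 37 °C in complete medium. Signal normalized to DMSO (basal) and 100 uM tamoxifen (100% inhibition); concentration-response fitted with the standard Hill equation to give AC50.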

[2] = Cellular Toxicity (caspase-3) Mesangial (AID 660); conditions: mesangial cells, normalized: DMSO 0%, 100 µM tamoxifen 100%; series mostly up to 91.7 µM;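 further: combined caspase 3 and 7 activity read by Caspase-Glo luminescence; cells exposed to compound for 16 h before the caspase read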
Procedure, shortened: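 Concentration-response qHTS: compound-induced rise in caspase 3/7 luminescence in human mesangial cells after 16 h, normalized to DMSO and 100 uM tamoxifen controls.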

[3] = Cell Viability - LYMP2-005 (AID 967); conditions: LYMP2-005 lymphoblastoid cell viability; series mostly up to 92.2 µM
Procedure, shortened: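 qHTS viability screen in LYMP2-005 cells: 24 h at 37 C with compound, ATP luminescence via CellTiter-Glo, AC50 from Hill curves.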

[4] = Cell Viability - LYMP2-021 (AID 974); conditions: LYMP2-021 lymphoblastoid cells viability; series mostly up to 92.2 µM;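 further: compound exposure lasts 24 hours at 37 °C; nearly all actives have a fitted effect of over 55% in size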
Procedure, shortened: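 Concentration-response cytotoxicity in a human lymphoblastoid line: 24 hr treatment at 37 C in complete culture medium, tetraoctylammonium bromide as positive control, luminescent ATP quantitation as viability measure.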

[5] = Cell Viability - LYMP2-002 (AID 977); conditions: LYMP2-002 lymphoblastoid cell viability, qHTS; series mostly up to 92.2 µM
Procedure, shortened: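 Luminescent ATP readout (CellTiter-Glo, 30 min room temperature) after 24 h compound exposure at 37 C of a human lymphoblastoid line, 2500 cells/well. AC50 values derived by standard Hill fitting of qHTS concentration-response data.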

[6] = Cell Viability - LYMP2-008 (AID 980); conditions: LYMP2-008 lymphoblastoid cell viability, qHTS; series mostly up to 92.2 µM; further: nearly all actives have a fitted effect of over 60% in size
Procedure, shortened: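 Acute cytotoxicity is scored as concentration-dependent loss of cellular ATP in a human lymphoblastoid line after 24 hr treatment at 37 C. ATP is quantified by luciferase luminescence.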

[7] = Cell Viability - LYMP2-014 (AID 983); conditions: LYMP2-014 lymphoblastoid cells, viability qHTS; series mostly up to 92.2 µM; further: nearly all actives have a fitted effect of over 50% in size
Procedure, shortened: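 Decrease in intracellular ATP after 24 hr treatment at 37 C, measured by luciferase luminescence, indicated cytotoxicity. Concentration-response data were fitted with the standard Hill equation to give AC50.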

[8] = Cell Viability - LYMP2-016 (AID 984); conditions: LYMP2-016 lymphoblastoid cell viability, qHTS; series mostly up to 92.2 µM;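 further: cells exposed to compound for 24 hours at 37 °C; nearly all actives have a fitted effect of over 55% in size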
Procedure, shortened: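 Acute toxicity in a Coriell human lymphoblastoid line is scored as loss of intracellular ATP over 24 h of treatment in complete medium. CellTiter-Glo signal is fitted across concentrations with the Hill equation to give AC50.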

[9] = Cell Viability - LYMP2-024 (AID 988); conditions: LYMP2-024 lymphoblastoid cell viability; series mostly up to 92.2 µM;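 further: cells exposed to compound for 24 hr at 37 °C; nearly all actives have a fitted effect of over 60% in size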
Procedure, shortened: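 Acute toxicity is measured as concentration-dependent loss of intracellular ATP in a human lymphoblastoid line treated 24 hours at 37 C. Luciferase luminescence quantifies ATP; AC50 values come from standard Hill-equation modelling.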

[10] = molecular target: Glucocorticoid receptor (Homo sapiens) (UniProt P04150); assay: qHTS assay for small molecule antagonists of glucocorticoid receptor signaling (AID 588533; active means well fitted inhibition curve with a large enough effect in the signal ratio, with a control signal flat, not every such curve was filed as active; the % refers to the signal ratio;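 further: cells stimulated with 2 nM dexamethasone as agonist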); conditions: HeLa MMTV-bla, GRE beta-lactamase ratio, antagonist mode, 18 h; series mostly up to 76.8 µM
Glucocorticoid receptor (Homo sapiens), sequence (P04150 whole entry, looked up): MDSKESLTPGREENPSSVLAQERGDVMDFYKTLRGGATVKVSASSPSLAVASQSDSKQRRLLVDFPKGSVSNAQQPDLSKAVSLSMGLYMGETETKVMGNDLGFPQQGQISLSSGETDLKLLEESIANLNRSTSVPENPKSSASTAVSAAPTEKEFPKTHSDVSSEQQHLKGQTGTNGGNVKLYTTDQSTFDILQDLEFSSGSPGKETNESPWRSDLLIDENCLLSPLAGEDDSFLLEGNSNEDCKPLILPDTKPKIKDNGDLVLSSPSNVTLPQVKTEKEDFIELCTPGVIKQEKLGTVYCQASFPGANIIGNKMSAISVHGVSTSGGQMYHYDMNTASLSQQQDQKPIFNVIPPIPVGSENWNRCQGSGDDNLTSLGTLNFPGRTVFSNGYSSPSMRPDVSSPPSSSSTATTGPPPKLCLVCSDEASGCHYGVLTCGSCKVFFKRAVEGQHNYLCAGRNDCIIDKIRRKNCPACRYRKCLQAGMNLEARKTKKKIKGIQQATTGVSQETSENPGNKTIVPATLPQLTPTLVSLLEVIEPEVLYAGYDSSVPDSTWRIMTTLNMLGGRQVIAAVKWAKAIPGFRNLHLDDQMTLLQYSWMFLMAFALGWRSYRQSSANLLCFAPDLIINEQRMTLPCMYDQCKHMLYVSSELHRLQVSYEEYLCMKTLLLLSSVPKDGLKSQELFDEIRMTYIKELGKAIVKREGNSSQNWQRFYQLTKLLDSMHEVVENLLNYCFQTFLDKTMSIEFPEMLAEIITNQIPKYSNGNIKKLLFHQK
Procedure, shortened: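 Antagonist-mode qHTS: compound titrations added to GRE-bla HeLa cells, then dexamethasone 2 nM final; 18 h, 37 C. CCF4 FRET fluorescence normalized to dexamethasone and DMSO; IC50 from Hill fit.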

[11] = molecular target: Peroxisome proliferator-activated receptor gamma (Homo sapiens) (UniProt P37231); assay: qHTS assay for small molecule antagonists of peroxisome proliferator-activated receptor gamma signaling (AID 588537; active means well fitted inhibition curve with a large enough effect in the signal ratio, with a control signal flat, not every such curve was filed as active; the % refers to the signal ratio;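 further: reporter cells co-stimulated with 50 nM rosiglitazone agonist during compound treatment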); conditions: HEK293 PPARg-UAS-bla, beta-lactamase ratio, antagonist mode; series mostly up to 76.8 µM
Peroxisome proliferator-activated receptor gamma (Homo sapiens), sequence (P37231 whole entry, looked up): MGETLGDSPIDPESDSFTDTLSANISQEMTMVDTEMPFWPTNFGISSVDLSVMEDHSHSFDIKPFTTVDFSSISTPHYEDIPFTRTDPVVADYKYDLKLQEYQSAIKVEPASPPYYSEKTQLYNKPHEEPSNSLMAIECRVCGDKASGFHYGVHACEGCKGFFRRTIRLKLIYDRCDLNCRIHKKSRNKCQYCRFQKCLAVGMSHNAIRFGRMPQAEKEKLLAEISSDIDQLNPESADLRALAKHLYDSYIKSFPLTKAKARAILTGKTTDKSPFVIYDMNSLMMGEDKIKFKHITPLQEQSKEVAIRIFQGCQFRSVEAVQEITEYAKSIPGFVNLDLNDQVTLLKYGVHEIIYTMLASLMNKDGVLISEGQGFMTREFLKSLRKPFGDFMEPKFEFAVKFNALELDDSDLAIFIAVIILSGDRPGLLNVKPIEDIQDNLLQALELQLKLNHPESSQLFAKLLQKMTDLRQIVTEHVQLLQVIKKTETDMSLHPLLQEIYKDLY
Procedure, shortened: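 PPAR-gamma-UAS-bla HEK293 cells (3000/well, 1% charcoal/dextran-stripped FBS) were preincubated 6-6.5 h at 37 C, given titrated compounds, then stimulated with 50 nM rosiglitazone for 16 h. Beta-lactamase activity was read with CCF4 dye; IC50 came from Hill fits.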

[12] = molecular target: Vitamin D3 receptor (Homo sapiens) (UniProt P11473); assay: qHTS assay for small molecule antagonists of vitamin D receptor signaling (AID 588541; calls by dose curve;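 further: receptor activated by calcitriol during compound treatment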); conditions: HEK293T VDR-UAS-bla, beta-lactamase ratio, antagonist mode; series mostly up to 76.7 µM
Vitamin D3 receptor (Homo sapiens), sequence (P11473 whole entry, looked up): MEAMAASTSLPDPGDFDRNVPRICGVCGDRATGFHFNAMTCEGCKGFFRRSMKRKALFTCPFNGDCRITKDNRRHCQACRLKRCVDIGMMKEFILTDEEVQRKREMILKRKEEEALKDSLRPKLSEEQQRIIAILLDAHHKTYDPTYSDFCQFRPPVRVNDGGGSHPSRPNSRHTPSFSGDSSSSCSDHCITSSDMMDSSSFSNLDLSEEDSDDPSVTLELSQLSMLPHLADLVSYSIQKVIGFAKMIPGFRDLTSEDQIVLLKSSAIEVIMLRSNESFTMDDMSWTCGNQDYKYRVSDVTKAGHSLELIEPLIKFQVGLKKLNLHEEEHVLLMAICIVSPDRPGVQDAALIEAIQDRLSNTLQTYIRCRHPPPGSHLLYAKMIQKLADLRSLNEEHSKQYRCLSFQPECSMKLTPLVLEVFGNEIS
Procedure, shortened: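 VDR-UAS-bla HEK293T cells (2000/well, 2% charcoal-stripped FBS) were treated with titrated compounds plus 1-alpha,25-dihydroxyvitamin D3 (50 nM or 3 nM final) for 16 h at 37 C. CCF4 beta-lactamase fluorescence was read; Hill fits gave IC50.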

[13] = Primary qHTS for small molecule stabilizers of the endoplasmic reticulum resident proteome: Secreted ER Calcium Modulated Protein (SERCaMP) assay (AID 1508630); conditions: SH-SY5Y GLuc-SERCaMP (Gaussia luciferase released on ER calcium loss) secretion, thapsigargin, luminescence; series mostly up to 38.4 µM
Procedure, shortened: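 GLuc-SERCaMP-expressing SH-SY5Y cells, pretreated 16 h with compound, are challenged with thapsigargin to empty ER calcium stores; after 4 h, coelenterazine is added directly to the medium and luminescence is imaged.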

[14] = qHTS assay for small molecule antagonists of the retinoid-related orphan receptor gamma (ROR-gamma) signaling pathway - cell viability counter screen (AID 720652; active means well fitted curve in the direction sought with a large enough effect in the repeat runs; an effect the other way counts as inactive or inconclusive;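 further: CHO reporter cells with doxycycline-induced ROR-gamma expression; compound exposure lasted 16 hr before ATP read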); conditions: RORgamma reporter cell line viability counter screen; series mostly up to 92.2 µM
Procedure, shortened: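 Cytotoxicity is quantified via intracellular ATP (CellTiter-Glo luminescence) in doxycycline-induced CHO ROR response element-luciferase reporter cells treated with compound for 16 hr at 37 C, 5% CO2.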

Measured: Potency

ClC(Cl)=C(c1ccc(Cl)cc1)c1ccc(Cl)cc1
inactive: [1] > 92 µM | [2] | [3] | [4] | [5] | [6] | [7] | [8] | [9] | [10] | [11] | [12]

Cc1nnc2ccc(-c3cccc(C(F)(F)F)c3)nn12
inactive: [13]

CCCN(C/C=C\I)[C@@H]1CCc2ccc(O)cc2C1
inactive: [13]

C=C(C)C1Cc2c(ccc3c(=O)c4c(oc23)COc2cc(OC)c(OC)cc2-4)O1 (configuration not stated)
inactive: [13]

C=CCc1ccc(OC)cc1
inactive: [1] > 92 µM | [2] | [3] | [4] | [5] | [6] | [7] | [8] | [9] | [11] | [14]

O=C(Nc1cccc(F)c1)N1CCCC2(CCN(C(=O)Oc3ccccc3)CC2)C1
inactive: [13]

O=C(Oc1ccccc1)N1CCC[C@@]2(CCN(Cc3cc(C(F)(F)F)cc(C(F)(F)F)c3)C2)C1
inactive: [13]

COP(=S)(OC)Oc1ccc([N+](=O)[O-])cc1
inactive: [1] > 92 µM | [2] | [3] | [4] | [5] | [6] | [7] | [8] | [9] | [11] | [12] | [14]

CC(C)CN1CCCC2(CCN(C(=O)Oc3ccccc3)CC2)C1
inactive: [13]

O=C(Oc1ccccc1)N1CCC2(CCN(Cc3nccs3)CC2)CC1
inactive: [13]
